Reference: PubChem BioAssay AID720597 (Broad Institute, 2013)
Results with a measured potency or affinity are listed apart. Activity calls are given as the source filed them.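 Rule for the calls: active = fitted half-maximal dose no more than twice the top valid tested dose, for compounds that lower signal; inconclusive = fit invalid, or curve flat with activity between -70 and -30; inactive = potency past limit, curve flat within ±30, or signal increasing.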

biological target: NAD-dependent protein deacylase sirtuin-5, mitochondrial (Homo sapiens) (UniProt Q9NXA8); test: blockers of sirtuin-5 peptide desuccinylation – biochemical, fluorescence imaging, cherry-pick, set 6, dose response (AID 720597); conditions: Purified SirT5, succinyl-peptide-AMC/trypsin fluorescence; series mostly up to 15 µM;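 note: lower AMC signal can also come from blocking the trypsin step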
Sequence (Q9NXA8 whole entry, looked up): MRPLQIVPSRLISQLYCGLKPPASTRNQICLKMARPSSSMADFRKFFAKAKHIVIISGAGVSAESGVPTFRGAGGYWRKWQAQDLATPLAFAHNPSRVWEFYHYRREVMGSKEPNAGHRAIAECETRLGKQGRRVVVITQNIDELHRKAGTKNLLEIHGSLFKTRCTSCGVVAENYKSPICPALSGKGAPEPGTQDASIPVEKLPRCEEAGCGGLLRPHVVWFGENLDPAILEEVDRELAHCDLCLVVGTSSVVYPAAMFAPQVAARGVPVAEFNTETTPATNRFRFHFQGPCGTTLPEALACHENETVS

outcome, inactive:
C[C@H](NC(=O)C[C@@H]1CC[C@H]2[C@@H](COC[C@@H](O)CN2C(=O)Nc2cccc(F)c2)O1)c1ccccc1
C[C@@H]1CN([C@@H](C)CO)C(=O)c2cc(NC(=O)CCN3CCOCC3)ccc2O[C@H]1CN(C)Cc1ccc(C(F)(F)F)cc1
O=C(Nc1ccccc1F)N1CC(=O)N2[C@H](C1)[C@@H](c1ccc(C#CC3CCCC3)cc1)[C@@H]2CO
CCCC#Cc1ccc([C@H]2[C@H]3CN(S(=O)(=O)Cc4ccccc4)CCCCN3[C@H]2CO)cc1
Cc1noc(C)c1NC(=O)Nc1cccc2c1O[C@H](CN(C)Cc1ccc(Oc3ccccc3)cc1)[C@@H](C)CN([C@@H](C)CO)C2=O
CCCC#Cc1ccc(CC[C@H]2O[C@H]3CC[C@@H](CO)O[C@H]3C[C@H]2NS(=O)(=O)c2ccccc2)cc1
COc1ccc(S(=O)(=O)Nc2ccc3c(c2)C(=O)N([C@@H](C)CO)C[C@H](C)[C@@H](CN(C)Cc2ccc(C(F)(F)F)cc2)OCCCC[C@@H](C)O3)cc1
O=S(=O)(c1ccc(F)cc1)N1CCCCN2[C@@H](CO)[C@H](c3ccc(C#CC4CCCC4)cc3)[C@@H]2C1
CO[C@@H]1CC[C@@H]2CCN(C)C(=O)[C@@H](C)[C@H](OC)CN(C)C(=O)c3cc(C#N)ccc3OC[C@@H]1O2
COc1ccc(S(=O)(=O)N(C)C[C@H]2OCCCC[C@@H](C)Oc3ccc(NS(=O)(=O)c4ccc(F)cc4)cc3C(=O)N([C@@H](C)CO)C[C@@H]2C)cc1
COc1cccc(-c2cn(CC[C@@H]3CC[C@H](NC(=O)CC4CC4)[C@@H](CO)O3)nn2)c1
COc1ccc(S(=O)(=O)Nc2ccc3c(c2)C(=O)N([C@H](C)CO)C[C@H](C)[C@H](CN(C)S(=O)(=O)c2cccs2)OCCCC[C@H](C)O3)cc1
C[C@H]1CN([C@@H](C)CO)S(=O)(=O)c2ccc(-c3cncnc3)cc2O[C@H]1CN(C)Cc1ccc(Oc2ccccc2)cc1
COc1ccc(S(=O)(=O)Nc2ccc3c(c2)C(=O)N([C@@H](C)CO)C[C@@H](C)[C@@H](CN(C)Cc2ccc(C(F)(F)F)cc2)OCCCC[C@@H](C)O3)cc1
COc1cccc(S(=O)(=O)N(C)C[C@H]2Oc3cc(C4=CCCC4)ccc3S(=O)(=O)N([C@H](C)CO)C[C@H]2C)c1
COc1cccc(CNC(=O)C[C@H]2CC[C@@H]3[C@@H](COc4ccc(NC(=O)c5cccs5)cc4C(=O)N3C)O2)c1
CC(C)C#Cc1cnc2c(c1)C(=O)N([C@@H](C)CO)C[C@@H](C)[C@H](CN(C)C(=O)CN1CCOCC1)O2
C[C@@H]1CN([C@@H](C)CO)C(=O)c2cccc(NC(=O)c3ccncc3)c2O[C@@H]1CN(C)S(C)(=O)=O
CCOC(=O)N(C)C[C@@H]1OCc2ccccc2-c2ccccc2C(=O)N([C@@H](C)CO)C[C@H]1C
C[C@H]1CN([C@@H](C)CO)S(=O)(=O)c2ccc(C#CC(C)(C)O)cc2O[C@@H]1CN(C)Cc1ccc(-c2ccccc2)cc1
C[C@H](CO)N1C[C@H](C)[C@@H](CN(C)Cc2ccc(Cl)c(Cl)c2)OCCCC[C@H](C)Oc2ccc(NS(=O)(=O)c3cccs3)cc2C1=O
C[C@@H]1CN([C@H](C)CO)C(=O)Cc2cc(NC(=O)Cc3cn(C)c4ccccc34)ccc2O[C@@H]1CN(C)C
Cc1cccc(-c2ccc([C@@H]3[C@@H](CO)N4C(=O)CN(S(=O)(=O)c5cccc(F)c5)C[C@@H]34)cc2)c1
COCCOC(=O)N1C(=O)[C@@]2(c3cc(C#CCCO)ccc31)[C@H](c1ccccc1OCCO)N1[C@H](c3ccccc3)[C@H](c3ccccc3)OC(=O)[C@H]1[C@@H]2C(=O)N1CCN(c2ncccn2)CC1
O=C(CN1CCOCC1)N1CCCCN2[C@H](C1)[C@H](c1ccc(-c3ccccc3)cc1)[C@@H]2CO
C[C@@H]1CN([C@H](C)CO)C(=O)c2cc(NS(=O)(=O)c3ccc(F)cc3)ccc2O[C@@H](C)CCCCO[C@@H]1CN(C)CC1CCCCC1
C[C@H]1CN([C@@H](C)CO)S(=O)(=O)c2ccc(C#CC3CCCC3)cc2O[C@@H]1CN(C)C(=O)Nc1cc(F)ccc1F
C[C@@H]1CCCCO[C@H](CN(C)S(=O)(=O)c2ccc(Cl)cc2)[C@H](C)CN([C@@H](C)CO)C(=O)c2cc(N(C)C)ccc2O1
C[C@H]1CN([C@@H](C)CO)S(=O)(=O)c2ccc(/C=C/c3ccccc3)cc2O[C@H]1CN(C)Cc1ccccc1
CC(C)CC#Cc1ccc2c(c1)O[C@H](CN(C)S(=O)(=O)c1cccc(F)c1)[C@H](C)CN([C@H](C)CO)S2(=O)=O
CO[C@@H]1CC[C@@H]2CCOc3c(C#N)cccc3C(=O)N(C)C[C@@H](OC)[C@@H](C)C(=O)N(C)C[C@@H]1O2
O=S(=O)(N[C@@H]1CC[C@@H](CCn2cc(Cc3ccccc3)nn2)O[C@H]1CO)c1ccccc1F
CO[C@H]1CN(C)C(=O)c2cc(NC(C)=O)ccc2OC[C@H](C)N(S(=O)(=O)c2cn(C)cn2)C[C@H]1C
C[C@H](CO)N1C[C@H](C)[C@@H](CN(C)C(=O)c2ccc3c(c2)OCO3)Oc2cc(/C=C/c3ccccc3)ccc2S1(=O)=O
C[C@@H]1CN([C@H](C)CO)C(=O)c2cc(NS(=O)(=O)c3cn(C)cn3)ccc2O[C@H]1CN(C)C(=O)Nc1ccccc1
COc1ccc(-c2cnc3c(c2)C(=O)N([C@@H](C)CO)C[C@H](C)[C@@H](CN(C)Cc2ccc(C(=O)O)cc2)O3)cc1
C[C@H](CO)N1C[C@H](C)[C@@H](CN(C)CC2CCCCC2)Oc2c(NC(=O)CCCCCC(=O)Nc3ccccc3N)cccc2C1=O
C[C@H]1CN([C@@H](C)CO)S(=O)(=O)c2ccc(C#CC3CC3)cc2O[C@@H]1CN(C)Cc1ccccc1F
O=C(NCC[C@@H]1CC[C@@H](NS(=O)(=O)c2cccc(F)c2)[C@H](CO)O1)C1CCOCC1
COc1ccc(CN(C)C[C@@H]2Oc3ccc(NC(=O)CCC(F)(F)F)cc3C(=O)N([C@H](C)CO)C[C@H]2C)cc1
